According to PubChem BioAssay (EPA / NIEHS):
Values joined by “and” are separate entries in the source; they are usually repeats but may differ in a detail not shown here. Equal values may be shown once. Inconclusive results are not listed. More than one record can exist for a structure, and the calls need not agree. Active and inactive are the calls of the source. Rule for the calls, unless noted: active = hit-call score of the fitted dose curve at least 0.9, where 1 is the maximum; inactive = score below 0.9.

Legend:
[1] = CCTE_Shafer_MEA_dev_mutual_information_norm: CCTE's Neural Network Formation Assay for Mutual Information Normalization, Shafer Lab (AID 2284091);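 for AC50: mutual information between electrodes summarised as area under curve across four recording days; potency is for a decrease in mutual information relative to DMSO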
Summary of the method: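 Shared information across electrodes, tracked on days 5, 7, 9 and 12 of network development and collapsed as trapezoidal area under the curve. Rat cortical cultures were treated continuously from plating, with treatment renewed at feeds on DIV 5 and 9; DMSO baseline, negative-direction fit.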

[2] = CCTE_Shafer_MEA_dev_correlation_coefficient_mean: CCTE's Neural Network Formation Assay for Mean Correlation Coefficient, Shafer Lab (AID 2284093);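 for AC50: well mean pairwise spike train correlation integrated as AUC over recording days 5 to 12; potency fitted for loss of correlation relative to DMSO vehicle wells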
Summary of the method: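 Spontaneous activity recorded on days 5, 7, 9 and 12 post-plating; pairwise spike correlations are averaged across active electrodes and collapsed to an area-under-curve. Rat cortical cultures are dosed from plating through 12 days, with compound renewed at media changes.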

[3] = UKN2_HCS_IMR90_neural_migration: University of Konstanz (UKN) Leist Lab Neural Crest Cell Migration Assay in human induced IMR90 Pluripotent Stem Cells (UKN2) (AID 2284204); conditions: actives raise or lower the signal
Summary of the method: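 High-content imaging of calcein-AM and Hoechst stained cells quantifies migration into a stopper-defined gap after 24 h compound exposure. Neural crest cells from IMR90 iPSC migrated 24 h in EGF/FGF N2-S medium before dosing; DMSO baseline.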

[4] = IUF_NPC1b_proliferation_BrdU_72hr: Leibniz Research Institute for Environmental Medicine (IUF) 72-hour Neural Progenitor Cell Bromodeoxyuridine (BrdU) Proliferation Assay (NPC1b) (AID 2284207)
Summary of the method: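 Human fetal cortex-derived (GW 16-19) neural progenitor spheres, 0.25-0.35 mm, one per well in EGF/FGF proliferation medium, exposed to compound for 72 h at 37C, pH 7.2-7.6. BrdU incorporation over the final 16 h read by luminescence ELISA, relative to DMSO.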

[5] = IUF_NPC1a_proliferation_area_72hr: Leibniz Research Institute for Environmental Medicine (IUF) 72-hour Neural Progenitor Cell Proliferation Area Assay (NPC1a) (AID 2284208)
Summary of the method: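 hNPC spheres (human fetal cortex, GW 16-19), one per poly-Hema U-bottom well; EGF+FGF medium; dosed day 0, no re-dosing; 72 h, 37C, 5% CO2; phase-contrast sphere area; DMSO = baseline; minus-GF = positive ctrl.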

[6] = IUF_NPC1_viability_72hr: Viability Assessment at 72 hours in the Leibniz Research Institute for Environmental Medicine (IUF) Neural Progenitor Cell Proliferation Assay (NPC1) (AID 2284209)
Summary of the method: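 Three-day continuous exposure of human neural progenitor spheres under EGF/FGF-driven proliferation; cell viability scored by alamar blue signal versus DMSO.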

[7] = CCTE_Mundy_HCI_Cortical_Synap_Neur_Matur_NeuriteSpotCountPerNeuriteLength: CCTE's Synaptogenesis and Neurite Maturation Assay in rat cortical cells for Neurite Spot Count per Neurite Length, Mundy Lab (AID 2284210)
Summary of the method: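 Synaptophysin spots per unit neurite length, measured by automated imaging of MAP2/synaptophysin/Hoechst-stained neurons. Cultures from rat cortex received chemical at DIV 7 with media change through DIV 12; glial growth arrested by AraC at DIV 5; DMSO baseline.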

[8] = CCTE_Mundy_HCI_Cortical_Synap_Neur_Matur_BPCount: CCTE's Synaptogenesis and Neurite Maturation Assay in rat cortical cells for Branch Point Count, Mundy Lab (AID 2284211)
Summary of the method: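 In this multiplexed morphology assay, cortical cells from rat receive chemicals at DIV 7 and are fixed at DIV 12, then immunostained and imaged; branch points are counted, with DMSO as baseline.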

[9] = CCTE_Mundy_HCI_Cortical_NOG_NeuriteCount: CCTE's Neurite Outgrowth Assay in rat cortical cells for Neurite Count, Mundy Lab (AID 2284212);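 note: cells fixed about two days after chemical exposure began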
Summary of the method: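 Rat cortical primary cells; compound added 2 h post-plating, 1/10 dilution of working solution. Anti-betaIII-tubulin/AF488 ICC; ArrayScan neurite count vs DMSO.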

[10] = CCTE_Mundy_HCI_Cortical_NOG_NeuriteLength: CCTE's Neurite Outgrowth Assay in rat cortical cells for Neurite Length, Mundy Lab (AID 2284213);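 for AC50: neurites imaged about 48 to 50 h after chemical exposure began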
Summary of the method: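 First, rat primary cortical cells were plated and, 2 h later, given test chemical as a 1/10 dilution. Finally, βIII-tubulin immunostaining enabled automated imaging of neurite length.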

[11] = CCTE_Mundy_HCI_Cortical_Synap_Neur_Matur_NeuriteLength: CCTE's Synaptogenesis and Neurite Maturation Assay in rat cortical cells for Neurite Length, Mundy Lab (AID 2284214)
Summary of the method: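 DMSO-normalised neurite length, from high-content imaging of anti-MAP2-stained rat cortical cells fixed at DIV 12. Glia were suppressed with AraC (DIV 5) before chemical exposure from DIV 7.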

[12] = CCTE_Mundy_HCI_Cortical_Synap_Neur_Matur_NeuriteSpotCountPerNeuron: CCTE's Synaptogenesis and Neurite Maturation Assay in rat cortical cells for Neurite Spot Count per Neuron Count, Mundy Lab (AID 2284215)
Summary of the method: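 Read-out: neurite-associated synaptophysin puncta per neuron, imaged by high-content analysis after MAP2, synaptophysin and Hoechst staining. Rat primary cortical cultures, dosed DIV 7 through DIV 12; DMSO served as baseline.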

[13] = CCTE_Mundy_HCI_Cortical_Synap_Neur_Matur_SynapseCount: CCTE's Synaptogenesis and Neurite Maturation Assay in rat cortical cells for Synapse Count, Mundy Lab (AID 2284218)
Summary of the method: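 Endpoint: synapses/neuron by HCI (synaptophysin puncta on MAP2-labelled neurites, Hoechst nuclei). Rat primary cortical cells, AraC DIV 5, dosed DIV 7, fixed DIV 12; DMSO negative control.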

[14] = CCTE_Mundy_HCI_Cortical_Synap_Neur_Matur_NeuriteCount: CCTE's Synaptogenesis and Neurite Maturation Assay in rat cortical cells for Neurite Count, Mundy Lab (AID 2284222)
Summary of the method: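 Rat primary cortical cells; AraC added at DIV 5, chemicals dosed with media change at DIV 7 through DIV 12. MAP2/synaptophysin/Hoechst immunostaining, high-content imaging of neurite number; fitted relative to DMSO.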

[15] = CCTE_Shafer_MEA_acute_LDH: CCTE's Lactate Dehydrogenase Assay for Cytotoxicity in the Neural Acute Assay, Shafer Lab (AID 2284086; active = hit-call score of the fitted dose curve at least 0.9, where 1 is the maximum;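 note: active means LDH release rises above DMSO vehicle level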)
Summary of the method: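 Cytotoxicity readout: spectrophotometric LDH activity in supernatant of rat primary cortical neurons, post-plating day 13 or 15, sampled after 40 min compound exposure; signal gain relative to DMSO baseline.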

[16] = UKN4_HCS_LUHMES_neurite_outgrowth: University of Konstanz (UKN) Leist Lab Neurite Outgrowth Assay in human LUHMES cells (UKN4) (AID 2284206); conditions: actives raise or lower the signal
Summary of the method: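 Neurite area in dopaminergic-model LUHMES neurons is measured by high-content imaging of calcein-AM after 24 h treatment starting shortly after day-2 replating; Hoechst staining tracks viability.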

[17] = CCTE_Mundy_HCI_hN2_NOG_NeuriteCount: CCTE's Neurite Outgrowth Assay in human hN2 cells for Neurite Count, Mundy Lab (AID 2284219; active = hit-call score of the fitted dose curve at least 0.9, where 1 is the maximum)
Summary of the method: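 In this morphology assay, hNP1-derived neurons received test chemical 2 h post-plating and were fixed two days later in warm paraformaldehyde/sucrose containing Hoechst 33342. Neurites, labelled by rabbit anti-βIII-tubulin (1:800) and Alexa Fluor-488 (1:500), were counted automatically.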

[18] = CCTE_Mundy_HCI_hN2_NOG_NeuriteLength: CCTE's Neurite Outgrowth Assay in human hN2 cells for Neurite Length, Mundy Lab (AID 2284220; active = hit-call score of the fitted dose curve at least 0.9, where 1 is the maximum)
Summary of the method: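 Plate hNP1-derived neurons, then add chemical 2 h later as a 1/10 dilution. Stain with anti-βIII-tubulin then Alexa Fluor-488 secondary, and image automatically to measure neurite length.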

[19] = CCTE_Mundy_HCI_hN2_NOG_NeuronCount: CCTE's Neurite Outgrowth Assay in human hN2 cells for Neuron Count, Mundy Lab (AID 2284221; active = hit-call score of the fitted dose curve at least 0.9, where 1 is the maximum)
Summary of the method: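 Read-out is the number of betaIII-tubulin-positive neurons imaged by automated high-content analysis, with DMSO as negative control.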

[20] = TAMU_PeakParms_SingleDonor1434_Chronotropy: Texas A&M University (TAMU) 1.5-hr Human Induced Pluripotent Stem Cell (iPSC)-derived Cardiomyocytes Calcium (Ca+2) Flux Assay for Cardiotoxicity: Chronotropy (changes in peak frequency) (AID 2284217); conditions: actives raise or lower the signal
Summary of the method: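 iPSC-derived cardiomyocytes (single donor 1434) dosed at 0.2, 1, 10 and 100 uM in 0.5% DMSO for 1.5 h at 37C; Ca2+ dye fluorescence gave average beat frequency. Zero-beat points removed; bidirectional fit versus DMSO, POD as EC05.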

Measured: AC50

CCOP(=S)(OCC)OC(Cl)C(Cl)(Cl)Cl (stereo not drawn)
active: [1] 15.9 µM and 18 µM | [2] 21.2 µM and 17.8 µM | [4] 1.35 µM | [7] 16.5 µM | [8] 70.5 µM and 13.3 µM | [9] 75.7 µM and 31.8 µM | [10] 66.9 µM and 32.2 µM | [11] 85.1 µM and 12.1 µM | [12] 83.9 µM and 16.2 µM | [13] 85.8 µM and 15.9 µM | [14] 12.8 µM
inactive: [3] | [5] | [6] | [7] | [14]

CC(C)N(C(=O)SCC(Cl)=C(Cl)Cl)C(C)C
active: [1] 15 µM | [2] 15 µM | [16] 15.9 µM | [7] 25 µM | [11] 15 µM | [12] 23.6 µM | [13] 23.7 µM
inactive: [15] | [4] | [5] | [6] | [8] | [9] | [10] | [14]

CC(Oc1cccc(Cl)c1)C(=O)O (stereo not drawn)
inactive: [1] | [2]

CCOP(=S)(Oc1cnc(C(C)(C)C)nc1)OC(C)C (stereo not drawn)
inactive: [15] | [3] | [5] | [6] | [7] | [8] | [9] | [10] | [11] | [12] | [13] | [17] | [18] | [14]
active: [1] 80.9 µM and 13.4 µM | [2] 79.7 µM and 17.4 µM | [4] 12.8 µM | [7] 16.5 µM | [8] 25.2 µM | [9] 26.4 µM | [10] 26.1 µM | [11] 20.1 µM | [12] 16.2 µM | [13] 16.6 µM | [19] 79.3 µM | [14] 18.6 µM

CC(C)[C@H](C(=O)O[C@H](C#N)c1cccc(Oc2ccccc2)c1)c1ccc(Cl)cc1
active: [1] 0.189 µM | [2] 0.564 µM

C#CCC1=C(C)C(OC(=O)C2C(C=C(C)C)C2(C)C)CC1=O (stereo not drawn)
inactive: [15]
active: [1] 0.303 µM | [2] 3 µM

CC[C@H](C)[C@H]1O[C@]2(C=C[C@@H]1C)C[C@@H]1C[C@@H](C/C=C(\C)[C@@H](O[C@H]3C[C@H](OC)[C@@H](O[C@H]4C[C@H](OC)[C@@H](NC)[C@H](C)O4)[C@H](C)O3)[C@@H](C)/C=C/C=C3\CO[C@@H]4[C@H](O)C(C)=C[C@@H](C(=O)O1)[C@]34O)O2
active: [1] 0.981 nM and 1.87 nM | [2] 318 nM and 15.9 nM | [3] 4.54 µM and 1.96 µM | [16] 1.79 µM | [4] 25 µM and 1.71 µM | [5] 5.17 µM and 2.01 µM | [6] 6.92 µM and 2.51 µM | [7] 587 nM and 1 µM | [8] 428 nM and 668 nM | [9] 1.47 µM and 1.53 µM | [10] 1.24 µM and 1.58 µM | [11] 387 nM and 828 nM | [12] 441 nM and 565 nM | [13] 522 nM and 658 nM | [14] 657 nM and 1.79 µM
inactive: [15]

CCCSP(=O)(OCC)Oc1ccc(Br)cc1Cl (stereo not drawn)
inactive: [1] | [2] | [7] | [8] | [9] | [10] | [11] | [12] | [13] | [19] | [14]

CCOP(=S)(OCC)Oc1ccc([N+](=O)[O-])cc1
inactive: [1] | [2] | [10] | [20] | [14]
active: [7] 20.9 µM | [8] 2.98 µM | [9] 23.7 µM | [11] 15 µM | [12] 15 µM | [13] 15 µM

CCOP(=O)(OCC)Oc1cc(C)nc(C(C)C)n1
inactive: [1] | [2] | [3] | [4] | [5] | [6] | [7] | [8] | [9] | [10] | [11] | [12] | [13] | [14]

CCOP(=S)(OCC)Oc1ccc2c(C)c(Cl)c(=O)oc2c1
inactive: [15] | [7] | [12] | [13] | [14]
active: [1] 21.9 µM | [2] 41.6 µM | [8] 50 µM | [9] 89.6 µM | [10] 84.7 µM | [11] 50 µM | [17] 22.1 µM | [18] 18.6 µM | [19] 18.9 µM

CCOP(=O)(NC(C)C)Oc1ccc(SC)c(C)c1 (stereo not drawn)
inactive: [15] | [1] | [2] | [3] | [5] | [6] | [7] | [8] | [9] | [10] | [11] | [12] | [13] | [14]
active: [1] 36.3 µM | [2] 90.9 µM | [4] 27.9 µM

COc1cc(OC)nc(Sc2cccc(Cl)c2C(=O)O)n1
inactive: [15]

CCCCSP(=O)(SCCCC)SCCCC
active: [1] 29.3 µM and 18.4 µM | [2] 29.6 µM and 35 µM | [4] 87.2 µM | [7] 14 µM | [8] 50 µM and 14 µM | [9] 77.8 µM and 49.9 µM | [10] 86.1 µM and 75.3 µM | [11] 50 µM and 14.2 µM | [12] 66.3 µM and 12.9 µM | [13] 73.5 µM and 15.5 µM | [14] 16.1 µM
inactive: [3] | [5] | [7] | [14]
